Source: PubChem BioAssay
HEK cytotox = kills HEK 293 cells; HEK 293 viability, ATP luminescence (CellTiter-Glo), 48-72 h; Potency, µM (top dose mostly 115 µM), most hits filed as inhibitors; actives 6.6% (n = 94,000); note: nearly all actives have a fitted effect of over 60% in size
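ATP-coupled CellTiter-Glo luminescence served as viability read-out, recorded 10 min after reagent addition at room temperature. HEK 293 cells, 250 cells/well, had been incubated with pintool-transferred compound for 48 or 72 hr at 37 degree Celsius.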
NPR1 antag = blocks ANP-stimulated signaling of human Npr1 receptor | AID 1347048 | Potency, µM (series often up to 46.3 µM), most hits filed as inhibitors | HEK293 hNpr1 GloSensor cGMP, ANP-stimulated luminescence | actives 1.6% (n = 76,000); calls by dose curve; note: nearly all actives have a fitted effect of over 60% in size
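Compound pre-incubated 30 min at room temperature on GloSensor-loaded HEK293 cells stably carrying hNpr1 and the pGS-40F cGMP biosensor. Stimulation uses hNppA at 0.1 nM final; luminescence is taken at baseline and 20 min post-agonist.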
3T3 cytotox = NIH 3T3 cell cytotoxicity. NIH 3T3 viability, CellTiter-Glo ATP luminescence, 48-72 h. actives 4.3% (n = 94,000). Potency, µM (doses to about 96.7 µM), most hits filed as inhibitors; note: nearly all actives have a fitted effect of over 55% in size
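Cytotoxicity was measured by CellTiter-Glo ATP luminescence after 48 or 72 h compound exposure at 37 °C. Mouse NIH 3T3 fibroblasts were seeded at 400 cells/well and dosed by 23 nL pin transfer.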
FLuc inh-1 = Photinus pyralis luciferase inhibition | P08659 | purified P. pyralis luciferase, luminescence, biochemical | Potency, µM (top dose mostly 115 µM), most hits filed as inhibitors | actives 2.5% (n = 76,000); note: nearly all actives have a fitted effect of over 65% in size
Target sequence (P08659 whole entry, looked up): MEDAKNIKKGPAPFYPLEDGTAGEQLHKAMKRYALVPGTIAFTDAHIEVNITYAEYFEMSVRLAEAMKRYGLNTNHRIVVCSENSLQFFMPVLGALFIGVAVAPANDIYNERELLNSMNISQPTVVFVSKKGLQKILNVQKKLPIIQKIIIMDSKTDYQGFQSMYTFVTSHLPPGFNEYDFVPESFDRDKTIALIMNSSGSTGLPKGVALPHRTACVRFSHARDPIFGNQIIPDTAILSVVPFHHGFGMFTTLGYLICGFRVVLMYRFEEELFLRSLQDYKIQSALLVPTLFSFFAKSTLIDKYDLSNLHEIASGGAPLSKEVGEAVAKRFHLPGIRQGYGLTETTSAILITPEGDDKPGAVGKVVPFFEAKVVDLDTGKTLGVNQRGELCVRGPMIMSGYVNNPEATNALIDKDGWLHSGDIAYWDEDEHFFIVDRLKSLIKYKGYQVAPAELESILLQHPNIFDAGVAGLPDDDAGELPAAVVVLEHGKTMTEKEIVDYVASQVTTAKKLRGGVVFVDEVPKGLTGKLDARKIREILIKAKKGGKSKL
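Cell-free enzyme assay, 10nM P. pyralis luciferase, luciferin and ATP each at 10uM. Inhibition profiled over a 6-point titration, read as luminescence.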
FLuc SDR -ATP = stabilizes firefly luciferase without ATP; shares compounds with FLuc inh-1; Purified FLuc-C-HiBiT, Nano-Glo HiBiT luminescence, no ATP; Potency, µM (titrated, usually from 32.7 µM), actives largely listed as activators; actives 7.8% (n = 1,300); AID 1963318; note: nearly all actives have a fitted effect of over 55% in size
FLuc SDR ATP = binders stabilizing firefly luciferase, plus ATP. shares compounds with FLuc inh-1. AID 1963319. purified FLuc-C-HiBiT + ATP, HiBiT complementation luminescence. actives 8.7% (n = 1,300). Potency, µM (titrated, usually from 32.7 µM), actives largely listed as activators;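 note: signal reports ligand binding via conformational change of the enzyme rather than luciferase catalysis; nearly all actives have a fitted effect of over 55% in size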
FLuc inh-2 = inhibitors of firefly luciferase enzymatic activity; shares compounds with FLuc inh-1; purified FLuc-C-HiBiT enzyme, luciferin luminescence; Potency, µM (top dose mostly 32.7 µM), most hits filed as inhibitors; actives 42% (n = 1,300); note: nearly all actives have a fitted effect of over 70% in size
A number is an active result; i = inactive; ? = inconclusive; nt = no result shown; ! = a repeat was not active. Rows were chosen to be rich in hits. Some 11% of all compounds tested hit in one or more screens of this group. Unless noted, calls come from the whole dose curve; as a rule, active = well fitted curve in the direction sought with a large enough effect; inconclusive = small, poorly fitted or top-dose-only effect, or another doubt; inactive = no such curve, though single readings can be large; an effect the other way counts as inactive or inconclusive.

SMILES | HEK cytotox | NPR1 antag | 3T3 cytotox | FLuc inh-1 | FLuc SDR -ATP | FLuc SDR ATP | FLuc inh-2
CC(=O)N1CCC(C(=O)N2CCC(c3nc4ncccc4[nH]3)C2)CC1 (stereo not drawn) | i | nt | i | nt | nt | nt | nt
O=c1c2nc(N3CCC(c4ccccc4)CC3)ccc2ncn1-c1cccnc1 | ? | i | ? | ? | nt | nt | nt
Cc1cc2c(c(-c3nc4ccccc4s3)c1)OC(CNC(=O)c1occc1C)C2 (stereo not drawn) | nt | nt | nt | nt | i | i | ?
COc1cccc(CN2CCc3nc(Nc4ccc5c(c4)OCCO5)ncc3C2)c1 | nt | nt | nt | nt | i | i | ?
COc1cccc(S(=O)(=O)N2CCc3c(c(CN4CCOCC4)nn3C)C2)c1 | i | nt | i | nt | nt | nt | nt
CN1CCOc2c(C(=O)NCCc3cnc[nH]3)cc(-c3ccc(N4CCOCC4)cc3)cc21 | ? | i | ? | ? | nt | nt | nt
Cc1ccc(-c2nnc(SCc3ccccc3)o2)cc1 | nt | nt | nt | nt | i | i | ?
COc1ccccc1-c1ccc2c(C(=O)N(C)C)nn(C)c2n1 | i | nt | i | nt | nt | nt | nt
Cc1ccc(-c2cccc(COc3cnc4c(ccn4CC(=O)O)c3)c2)c(C)c1 | nt | nt | nt | nt | i | i | i
COc1ccc(C(=O)NCCn2ccn3nc(-c4ccc(C)cc4C)cc3c2=O)c(C)c1 | ? | ? | ? | 3.5µM | i | i | 5µM
O=C(Nc1ccccc1)C1CCN(C(=O)N2CC3CC(C2)[C@H]2CCCC(=O)N2C3)CC1 (stereo partly drawn) | i | i | i | i | i | i | i
CC(C)c1nc2c(c(-c3ccc(O)cc3)n1)CCN(Cc1ccc(F)cc1)CC2 | ? | i | ? | i | nt | nt | nt
CCOC(=O)N1CCc2c(sc(NCc3cccc(F)c3)c2C(=O)Nc2ccc(OC)cc2OC)C1 | nt | nt | nt | nt | i | ? | 2.48µM
Cc1cc(C(=O)N2c3ccccc3CC2c2nc(C(C)C)no2)nn1C (stereo not drawn) | ? | i | i | i | nt | nt | nt
NC(=O)C1CCCN(c2ncnc3c2cnn3-c2ccccc2)C1 (stereo not drawn) | nt | nt | nt | nt | ? | ? | 11µM
O=C(NCC1CCCN(C(=O)c2ccsc2)C1)c1ccc(-c2ccccc2)cc1 (stereo not drawn) | 44.7µM | ? | ? | ? | nt | nt | nt
Cc1cccc(S(=O)(=O)N2CCCN(C)c3ccccc32)c1 | ? | i | ? | i | nt | nt | nt
CC(C)(C)C(=O)NC1CCN(c2nccc(Nc3ccccc3F)n2)CC1 | ? | nt | i | nt | nt | nt | nt
O=C(Nc1ccccc1)c1nc2c(o1)CCN(Cc1ccccn1)CC2 | ? | ? | ? | 3.98µM | i | ? | ?
CN1CCC(NC(=O)C(C)(C)Oc2nn(Cc3ncccn3)c3ccccc23)CC1 | nt | nt | nt | nt | i | i | i
Cc1ccc(NC(=O)CN2C(=O)NC(c3ccc(Cl)cc3)C3=C2COC3=O)c(C)c1 (stereo not drawn) | ? | i | ? | i | nt | nt | nt
Cn1ccnc1CN1CCNc2cc(Nc3ccccc3)ncc2C1 | ? | i | ? | 4.5µM | i | i | ?
Cc1ccc(NC(=O)Nc2ccc(C)n(CC(=O)NC(C)c3cccnc3)c2=O)cc1 (stereo not drawn) | ? | i | i | 1.12µM | 7µM | ? | 1.57µM
O=S(=O)(c1cccc(F)c1)N1CCC(OC2CCN(Cc3ccccc3)CC2)CC1 | i | i | i | i | nt | nt | nt
O=C(CCC[C@H]1NC[C@@H]2C[C@H]1CN(Cc1ccccc1)C2)NCc1cc(F)cc(F)c1 | ? | i | ? | i | nt | nt | nt
SMILES | HEK cytotox | NPR1 antag | 3T3 cytotox | FLuc inh-1 | FLuc SDR -ATP | FLuc SDR ATP | FLuc inh-2
CCn1c(=O)c(C(=O)Nc2ccc(C(C)=O)cc2)nc2ccccc21 | nt | nt | nt | nt | ? | ? | ?
Cc1ccc(C2(O)CCN(C(=O)c3ccc4ncccc4c3)CC2)nc1 | i | i | i | i | nt | nt | nt
CCc1cccc(NC(=O)C2CCN(C(=O)c3ncn4c3COC(c3ccccc3)C4)CC2)c1 (stereo not drawn) | i | ? | i | 3.55µM | i | 1.24µM | 1.76µM
C=CCCC(=O)N1CCOc2c(O)cc(-c3nc4ccccc4s3)cc2C1 | 50µM | i | ? | ? | i | i | i
Cc1ccc(S(=O)(=O)Nc2ccc(C)n(CC(=O)NC(C)c3ccccc3)c2=O)cc1 (stereo not drawn) | i | i | i | i | nt | nt | nt
Cn1ncc2c(C(=O)NCCc3ccc(Cl)cc3)cc(C(C)(C)C)nc21 | 40µM! | nt | ? | nt | nt | nt | nt
O=C(Nc1cccc(-c2ccc(N3CCOCC3)nn2)c1)Nc1cccc(Cl)c1F | 22µM | ? | 32µM | 1.6µM | i | i | 5.6µM
Nc1c(C(=O)Nc2ccc(C(=O)O)cc2)sc2nc3c(cc12)CCCC3 | nt | nt | nt | nt | 11.1µM | 0.248µM | 0.176µM
O=c1c2nc(NCc3cccs3)ccc2ncn1Cc1ccccc1 | ? | i | ? | i | nt | nt | nt
CC(=O)N1CCN(C(=O)C2CCCN2c2nccc(Nc3ccc(C)cc3)n2)CC1 (stereo not drawn) | i | nt | i | nt | nt | nt | nt
O=C(c1ccc(F)cc1)N1CCn2c(nnc2C2CC2)C1 | i | i | i | i | i | i | i
Cc1nc(-c2ccc(OC3CCN(C(=O)NCC(C)C)C3)cc2)no1 (stereo not drawn) | ? | ? | ? | i | nt | nt | nt
c1ccc([C@@H]2C[C@@H]3C[C@H](N4CCN(Cc5ccccn5)CC4)C[C@@H]3CO2)cc1 | ? | nt | i | nt | nt | nt | nt
CC(=O)Nc1ccccc1-c1c(C)nn2c1N(C(=O)Cc1ccc(Cl)cc1)CCC2 | i | i | ? | i | nt | nt | nt
COCCNC(=O)c1cc(-c2ccc(Cl)cc2Cl)c2nncn2n1 | i | nt | i | nt | nt | nt | nt
CCOC(=O)C1(Cc2ccccc2C(F)(F)F)CCNCC1 | ? | i | ? | i | nt | nt | nt
O=C(c1ccc(C(F)(F)F)cc1)N1CCc2nc(-c3ccccc3)nc(-c3ccc(Cl)cc3)c2C1 | ? | i | ? | i | i | i | i
COCCN1C(=O)CS(=O)C12CCN(S(=O)(=O)c1c(C)noc1C)CC2 (stereo not drawn) | i | i | i | i | nt | nt | nt
Cc1cc(C)cc(C(=O)NC2CCN(c3cnn(CC4CC4)c(=O)c3)CC2)c1 | i | i | i | i | nt | nt | nt
C=CCOCC(O)CN1CCC(=O)N(C2CCCC2)Cc2c1ccc(OC)c2OCC=C (stereo not drawn) | ? | nt | i | nt | nt | nt | nt
COc1ccc(-c2nc(-c3ccccc3)nc3c2CN(C(=O)C2CC2)CC3)cc1 | ? | i | ? | i | nt | nt | nt
COc1ccc(NC(=O)N[C@@H]2C=C[C@@H](c3c(C)nn(-c4ccc(C(C)C)cc4)c3C)C2)cc1 | ? | i | ? | 7.94µM | i | i | i
